Percent Effect data for 52 compounds are collected here from ChEMBL document CHEMBL3988442, “University of Dundee, Small-Polar-MMV Screening Library” (2021).

In assay [1] the target is T1, Aspartate--tRNA(Asp/Asn) ligase (Mycobacterium tuberculosis (strain ATCC 25618 / H37Rv)) (UniProt P9WFW3). Note: in the data most compounds retested in dose-response had high values.
T1 sequence (whole entry): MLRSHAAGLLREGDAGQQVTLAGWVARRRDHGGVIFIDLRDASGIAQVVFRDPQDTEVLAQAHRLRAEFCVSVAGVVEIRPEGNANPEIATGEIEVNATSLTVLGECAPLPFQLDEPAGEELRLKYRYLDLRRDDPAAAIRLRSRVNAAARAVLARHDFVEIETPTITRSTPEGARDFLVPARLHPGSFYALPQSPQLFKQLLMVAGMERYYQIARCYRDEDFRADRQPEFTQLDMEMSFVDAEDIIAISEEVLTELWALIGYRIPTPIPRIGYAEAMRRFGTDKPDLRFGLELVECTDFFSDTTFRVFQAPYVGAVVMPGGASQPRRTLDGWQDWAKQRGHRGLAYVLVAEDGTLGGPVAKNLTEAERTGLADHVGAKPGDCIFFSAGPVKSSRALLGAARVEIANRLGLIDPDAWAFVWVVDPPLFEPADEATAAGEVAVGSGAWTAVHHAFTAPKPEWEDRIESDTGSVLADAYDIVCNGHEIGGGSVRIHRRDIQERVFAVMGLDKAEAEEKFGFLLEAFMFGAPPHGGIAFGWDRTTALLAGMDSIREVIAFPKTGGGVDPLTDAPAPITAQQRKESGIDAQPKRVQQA
Put plainly: Assay for Asp RNA synthetase-1 from Mycobacterium tuberculosis. Type of assay: functional. Further details: scale not given: direction of the effect not stated beside the values. Particulars: 30 µM.

The target in assay [2] is Shiga toxin 2 (Escherichia coli O157:H7) (UniProt P09385+P09386). Kind of assay: E. coli 0.157:H7 Shiga Toxin SOP - stx2 screening assay. In kind it is functional. To be noted: 30 µM. Further details: scale not given: direction of the effect not stated beside the values.

For `COc1cc2cc(C(=O)O)n(C)c2cc1OC`, the Percent Effect in assay [1] is -0.697%; in assay [2], -0.0542%.
As to `FC(F)(F)Cc1noc(CN2CCCC2c2noc(C3CC3)n2)n1` (centres undefined), the values for the Percent Effect in assay [1] and in assay [2] were 8.91% and 16.4%, respectively.
Take `NC(=O)COc1ccc(CNCc2ccc(F)cc2F)cc1`: the Percent Effect in assay [1] was -4.09%; in assay [2], -18.8%.
For the compound `Cc1cnn(CCNCc2ccc(C#N)cc2F)c1`, the Percent Effect in assay [1] is -3.18%; in assay [2] it was 6.24%.
For `O=C(NCC1CCOC1)c1csc(-c2ccco2)n1` (centres undefined), the values for the Percent Effect in assay [1] and in assay [2] were 2.85% and -11.7%, respectively.
As for `CCn1c(C(=O)N2CCN(CC(C)O)CC2)cc2ccccc21` (centres undefined), the Percent Effect is -4.64% in assay [1] and -48.2% in assay [2].
As for `Cc1cc(C)c2c(c1)C1(CC(=O)Nc3c1cnn3C(C)C)C(=O)N2` (centres undefined), the Percent Effect was found to be 1.68% in assay [1] and 1.39% in assay [2].
With `COc1ccc(-c2nc(CN3CC(n4nc(C)cc4C)C3)no2)cc1`, the Percent Effect was 5.02% in assay [1] and -49.6% in assay [2].
As for `CC(=O)c1ccccc1C(=O)NCC1(CO)CC1`, the Percent Effect in assay [1] was 2.82%; in assay [2] it was -19.8%.
In the same order, the values of `N#Cc1cccc(C(=O)N2CCc3ncc(Cn4cccn4)n3CC2)c1` are 3.32% and 9.25%.
As to `CCC1=N[C@@]2(CC[C@@H]3CN(CC(=O)N(C)C)C[C@@H]32)C(=O)N1CC1CC1`, the results for the Percent Effect in assay [1] and in assay [2] were -4.18% and -27.3%, respectively.
In the same order, the values of `CCOCCN1CCN(Cc2cccc(C(=O)N(C)C)c2)CC1` are -3.67% and -26.9%.
For `CCC(=O)N1CCC(c2nc3ccc(NC(C)C)cn3n2)CC1`, in that order: -3.11% and -40.8%.
For `Cc1cc(C[S+]([O-])CC(=O)NCc2cccs2)no1` (centres undefined), the Percent Effect in assay [1] is -0.395%; in assay [2] it was 9.34%.
For `Cn1cnc2c1CCN(CCCc1ccccc1)C2`, in that order: 1.13% and 1.04%.
For `Cc1ccccc1C(=O)NCc1ccc(N2CCNC(=O)C2)cc1`, in that order: 0.212% and -90.8%.
In the same order, the values of `Cc1cnc(CN2CCCC2c2noc(C)n2)cn1` (centres undefined) are 0.514% and 4.6%.
Regarding `CCOc1ccc(CC(CNC(=O)c2occc2C)C(N)=O)cc1` (centres undefined), the Percent Effect in assay [1] was found to be 2.25%; in assay [2], 23.6%.
With `CC(C(=O)NCCCN1CCCCCC1=O)n1cncn1` (centres undefined), the Percent Effect stood at 2.08% in assay [1] and 20% in assay [2].
For `CNS(=O)(=O)CCCN1CCCC1c1cc(C)on1` (centres undefined), in that order: 1.49% and 5.74%.
As for `CCn1cc(NC(=O)NCC(O)COc2cccc(F)c2)cn1` (centres undefined), the Percent Effect in assay [1] turned out to be 1.57%; in assay [2], 20.1%.
In the same order, the values of `CC(C)(C)c1nc(CN2CCCC(Cn3cncn3)C2)cs1` (centres undefined) are 4.23% and 13.2%.
In the same order, the values of `Cn1ccnc1CN1CCC2(CC1)CN(CC1CC1)C(=O)CO2` are 2.11% and -17.7%.
In the case of `Cn1nc(C#N)c2c1CN(C(=O)c1cccnc1)CCC2`, the Percent Effect was 7.3% in assay [1] and -7.73% in assay [2].
In the same order, the values of `CCC1=N[C@@]2(CC[C@@H]3CN(CC4CC4)C[C@@H]32)C(=O)N1C` are -1.79% and 6.84%.
In the same order, the values of `O=C(c1cccc(S(=O)(=O)NCCCc2ncc[nH]2)c1)N1CCOCC1` are 8.25% and -13.2%.
For the compound `Cc1ccc(OCC(O)CN2CCC(Cn3cccn3)CC2)cc1` (centres undefined), the Percent Effect in assay [1] is -1.46%; in assay [2] it was -51.7%.
In the case of `CNC(=O)C1(c2cnccn2)CCCN1C(=O)c1ccccc1OC` (centres undefined), the Percent Effect in assay [1] was -4.66%; in assay [2], -21.4%.
For `NCc1cnn(-c2ccccc2C(=O)NCc2ccncc2)c1`, in that order: -3.11% and 13.2%.
Turning to `Cc1noc(C)c1CN1CCN(C(=O)Cn2cncn2)CC1`, the results for the Percent Effect in assay [1] and in assay [2] were 3.12% and 7.4%, respectively.
For `Cc1ccc(CNCc2nnc3n2CC(C(F)(F)F)CC3)cc1` (centres undefined), in that order: -6.08% and -16%.
In the same order, the values of `COc1cccc2c1OCC(C(=O)N1CCC(N3CCOC3=O)CC1)C2` (centres undefined) are -3.21% and 17%.
Turning to `O=C(CCNCC(F)(F)F)N1CCC(Nc2cccnn2)CC1`, the Percent Effect is 2.25% in assay [1] and -14.2% in assay [2].
In the same order, the values of `c1cnn(CC2CN(Cc3ccc(-n4ccnc4)cc3)CCO2)c1` (centres undefined) are -1.11% and -7.92%.
For `CC(C)c1nc2n(n1)CC(NCc1ncc(-c3ccccc3)o1)CC2` (centres undefined), the Percent Effect in assay [1] is -5.88%; in assay [2], -9.35%.
For `NC(=O)N1CC[C@H](O)[C@@H]1Cc1cccnc1`, in that order: 1.51% and 0.815%.
`COc1cccc(CC(=O)N2CCc3ncnc(NC(C)C)c3CC2)c1`: the Percent Effect in assay [1] is -0.351%; in assay [2], -3.19%.
In the same order, the values of `CC(C)C(=O)NC1CCN(Cc2cccc3c2OCCO3)CC1` are -1.32% and 5.01%.
For `Cn1cc(CN2C[C@@H]3COC[C@@H](C(=O)N4CCCCO4)[C@@H]3C2)cn1`, in that order: -1.16% and -15.2%.
`Cc1nnc(N2CCC(CS(N)(=O)=O)CC2)c(C#N)c1C`: the Percent Effect turned out to be 6.31% in assay [1] and 21.6% in assay [2].
As to `CNC(=O)CCCNCc1c(C(C)C)nn(C)c1N(C)C`, the Percent Effect in assay [1] came to 1.04%; in assay [2], 3.71%.
In the same order, the values of `O=C(CCCc1ncc(-c2ccccc2)o1)N1CCN(CCO)CC1` are -1.6% and -44.5%.
Regarding `CC(C)c1noc(C(C)N2CCN(Cc3ccco3)CC2)n1` (centres undefined), the Percent Effect was found to be 0.141% in assay [1] and 13.9% in assay [2].
For `COCC(=O)N1CCCC1c1ccnc(Nc2cnccn2)n1` (centres undefined), in that order: 0.0744% and 1.15%.
For `COCCN1C[C@H]2[C@@H](C1)N(C(=O)c1cccs1)CC[C@H]2OC`, in that order: 0.503% and 3.28%.
For `CCc1n[nH]c(C2CN(Cc3nnc(C4CC4)n3C)CCO2)n1` (centres undefined), the results for the Percent Effect in assay [1] and in assay [2] were -0.577% and 9.55%, respectively.
For the compound `CC(C)C(=O)NCCNc1nccc(-c2cc(C(=O)O)ccn2)n1`, the Percent Effect is 0.977% in assay [1] and -4.31% in assay [2].
For `COc1cccc(C)c1C(=O)N1C[C@@H](CN(C)C)[C@@H](CO)C1`, in that order: 0.951% and -14.7%.
Regarding `Cc1cc(CNc2cc(Cl)ccc2OCCS(C)(=O)=O)no1`, the Percent Effect is -2.26% in assay [1] and -0.408% in assay [2].
With `CCN(CC)C(=O)Cn1ccc2cc(NC(=O)C3CCCO3)ccc21` (centres undefined), the Percent Effect in assay [1] is -4.41%; in assay [2], -1.75%.
For `CC(C)(C)C(=O)NS(=O)(=O)c1ccc(C#N)cc1C(F)(F)F`, in that order: 0.681% and 21.9%.
As for `COCc1nc(CNC2CCSCC2)no1`, the Percent Effect in assay [1] is -4%; in assay [2], 9.42%.
